TDP1 cell CPT: qHTS for Inhibitors of human tyrosyl-DNA phosphodiesterase 1 (TDP1): qHTS in cells in presence of CPT; chicken DT40 Tdp1-/-;hTDP1 cells + 20 nM CPT, ATP luminescence, 48 h; Potency, µM (top dose mostly 46.2 µM), inactives show at the highest dose activity change, negative = growth inhibition, hits mostly inhibitors; hit rate 12% among 420,000; also: potency is read from the fitted curve at half-maximal effect; nearly all actives have a fitted effect of over 55% in size
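Chicken DT40 Tdp1-/- cells complemented with human TDP1, 400 cells/well, exposed to compounds plus 20 nM camptothecin for at least 48 h at 37 C; viability read as ATP content by CellTiter-Glo luminescence.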
DT40 TDP1 no CPT: qHTS for Inhibitors of human tyrosyl-DNA phosphodiesterase 1 (TDP1): qHTS in cells in absence of CPT; AID 686978, 2013; hit rate 15% among 420,000; Potency, µM (top dose mostly 46.2 µM), for the others: top-dose activity change, negative = growth inhibition, most hits filed as inhibitors; DT40 Tdp1-/- hTDP1 cells, no CPT, ATP luminescence, 48 h; also: potency is read from the fitted curve at half-maximal effect; nearly all actives have a fitted effect of over 55% in size
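Camptothecin absent (DMSO only). Human TDP1-complemented DT40 knockout cells, 400 cells/well, 37 °C for minimum 48 hr; ATP measured via CellTiter-Glo, 30 min dark incubation, luminescence.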
IL1B secr inh: qHTS for Inhibitors of Inflammasome Signaling: IL-1-beta AlphaLISA Primary Screen; THP-1 LPS/ATP IL-1B secretion, AlphaLISA, 16 h; active compounds read low; activity change, % at 57.5 µM; hit rate 4.7% among 360,000; AID 743279, 2014; in the data active = activity change below about -50%; inconclusive = mostly about -30% to -49%
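THP-1 cells pretreated 1 hr with compounds (up to 57.5 uM final), then stimulated with LPS (250 ng/mL final) plus ATP (1.25 mM final); secreted IL-1B measured by AlphaLISA after 16 hr, decreased signal indicating inhibition.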
HT1080-NT tox: qHTS for induction of synthetic lethality in tumor cells producing 2HG: qHTS for the HT-1080-NT fibrosarcoma cell line; HT-1080-NT fibrosarcoma viability, CellTiter-Glo ATP luminescence, 48 h; Potency, µM (doses to about 46.1 µM), for inactives: at the top dose activity, negative = less viability, actives largely listed as cytotoxic; hit rate 1.6% among 360,000; AID 686970, 2013;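 also: NT is the 2HG producing partner of a matched IDH1 knockdown line; potency is read from the fitted curve at half-maximal effect; 0% = DMSO-treated cells and -100% = media-only wells without cells; nearly all actives have a fitted effect of over 55% in size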
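750 cells/well, RPMI + 5% FBS; 2 h settle, compound pin-transfer, 48 h at 37 degrees C. CellTiter-Glo 10 min RT, luminescence. Normalized to DMSO and media-only wells.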
HT1080 IDH1KD tx: qHTS for induction of synthetic lethality in tumor cells producing 2HG: qHTS for the HT-1080-IDH1KD cell line | HT-1080 IDH1 knockdown viability, ATP luminescence, 48 h | Potency, µM (titrated, usually from 46.1 µM), inactives show at the highest dose activity, negative = toxicity, hits mostly cytotoxic | hit rate 2% among 360,000;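 also: potency is read from the fitted curve at half-maximal effect; 0% = DMSO wells and -100% = cell-free medium wells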
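% activity derives from luminescence (CellTiter-Glo), normalised to DMSO and no-cell wells. HT-1080-IDH1KD cells, 750/well, had 48 h compound exposure at 37 °C.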
The depositor's hits bear a star; [ ] = dose if it differs, or a comment. Hits are enriched below; roughly 19% of the tested compounds scored in any of these assays. Unless noted, calls follow the shape of the dose curve; as a rule, active = well fitted curve in the direction sought with a large enough effect; inconclusive = small, poorly fitted or top-dose-only effect, or another doubt; inactive = no such curve, though single readings can be large; an effect the other way counts as inactive or inconclusive. Unless noted, % is scaled to controls: 0 for no effect and ±100 for the full control effect.

What do the screens show for `O=C1OC(c2cccc3c(F)cccc23)c2ccccc21` (stereo unspecified)?
TDP1 cell CPT: -20%; DT40 TDP1 no CPT: inconclusive; IL1B secr inh: -4; HT1080-NT tox: 3%; HT1080 IDH1KD tx: -1%

Results for COc1cccc(-c2nnc(NC(=O)CCS(=O)(=O)c3ccc(C)cc3)o2)c1 ?
TDP1 cell CPT: inconclusive; DT40 TDP1 no CPT: inconclusive; IL1B secr inh: inconclusive; HT1080-NT tox: 2%; HT1080 IDH1KD tx: -2%

What do the screens show for `O=C1Nc2ccccc2C1=Nc1ccccc1-c1ccccc1`?
TDP1 cell CPT: inconclusive; DT40 TDP1 no CPT: inconclusive; IL1B secr inh: -70*; HT1080-NT tox: -7%; HT1080 IDH1KD tx: 6%

Results for O=C(CSc1nc2ccccc2nc1Cc1ccccc1)N1CCN(c2ccccc2)CC1 ?
TDP1 cell CPT: -3%; DT40 TDP1 no CPT: -6%

Results for O=C(O)c1cc(-n2c(/C=C\c3ccc(F)cc3)nc3ccccc3c2=O)ccc1Cl ?
TDP1 cell CPT: 15µM*; DT40 TDP1 no CPT: 21µM*

What do the screens show for `CCOC(=O)c1c(-c2ccccc2)oc2cc(CN(C)C)c(O)c(CN(C)C)c12`?
TDP1 cell CPT: inconclusive; DT40 TDP1 no CPT: inconclusive; IL1B secr inh: 66; HT1080-NT tox: inconclusive; HT1080 IDH1KD tx: 11µM*

What do the screens show for `COc1ccc(C(NC(=O)c2cccnc2)c2cc(Cl)c3cccnc3c2O)cc1OC` (stereo unspecified)?
TDP1 cell CPT: 18µM*; DT40 TDP1 no CPT: 18µM*; IL1B secr inh: 94; HT1080-NT tox: 21µM*; HT1080 IDH1KD tx: 12µM*

What do the screens show for `COc1cc(-c2nc3cnccn3c2Nc2c(C)cccc2C)ccc1O`?
TDP1 cell CPT: inconclusive; DT40 TDP1 no CPT: inconclusive; IL1B secr inh: 23; HT1080-NT tox: -21%; HT1080 IDH1KD tx: 5%

How did CCCn1cc(NC(=O)c2cc(-c3ccccc3)on2)cn1 do in these assays?
TDP1 cell CPT: inconclusive; DT40 TDP1 no CPT: 23µM*; IL1B secr inh: 0; HT1080-NT tox: inconclusive; HT1080 IDH1KD tx: inconclusive

How did CCSc1nc2c(sc3ccccc32)c(=O)n1C(C)C do in these assays?
TDP1 cell CPT: -14%; DT40 TDP1 no CPT: -25%; IL1B secr inh: 93; HT1080-NT tox: 2%; HT1080 IDH1KD tx: -1%

Results for CCN1C2=NCCCN2c2ccccc21 ?
TDP1 cell CPT: -5%; DT40 TDP1 no CPT: -18%; IL1B secr inh: 0; HT1080-NT tox: 13%; HT1080 IDH1KD tx: 22%

How did Cc1ccc(C(C)C)c(OCC(=O)Nc2ccc(-c3nc4ncccc4o3)cc2C)c1 do in these assays?
TDP1 cell CPT: -1%; DT40 TDP1 no CPT: -14%

Results for CSc1ncccc1C(=O)Nc1ccc(OC(F)(F)F)cc1 ?
TDP1 cell CPT: inconclusive; DT40 TDP1 no CPT: 15µM*; IL1B secr inh: -22; HT1080-NT tox: 0%; HT1080 IDH1KD tx: 1%

How did Cc1cccc(N(C(=O)C(F)(F)F)C(C(=O)NC2CCCCC2)c2cccs2)c1 (stereo unspecified) do in these assays?
TDP1 cell CPT: -15%; DT40 TDP1 no CPT: -18%; IL1B secr inh: 13; HT1080-NT tox: -1%; HT1080 IDH1KD tx: -19%

Results for O=C(C1=NOC2(C1)C(=O)Nc1ccccc12)N1CCCC1 (stereo unspecified) ?
TDP1 cell CPT: -10%; DT40 TDP1 no CPT: -6%; IL1B secr inh: 6; HT1080-NT tox: 23%; HT1080 IDH1KD tx: 9%

Results for CCOc1ccc(Nc2nc3ccccc3c3nnc(CC)n23)cc1 ?
TDP1 cell CPT: 15µM*; DT40 TDP1 no CPT: 10µM*

What do the screens show for `Cc1oc(-c2ccccc2NS(C)(=O)=O)nc1CN(C)Cc1ccc(Cl)cc1`?
TDP1 cell CPT: -5%[9.04 µM]; DT40 TDP1 no CPT: 21µM*

Results for O=c1c2ccccc2nc(SCc2cccc(F)c2)n1-c1cccc(S(=O)(=O)N2CCCC2)c1 ?
TDP1 cell CPT: 12µM*; DT40 TDP1 no CPT: 18µM*; IL1B secr inh: 0; HT1080-NT tox: 3%; HT1080 IDH1KD tx: 8%

Results for Cc1ccc(NC(=O)c2cc3c(s2)CCCC3)cc1S(=O)(=O)Nc1ccccc1Cl ?
TDP1 cell CPT: 16µM*; DT40 TDP1 no CPT: 23µM*; IL1B secr inh: 92; HT1080-NT tox: -4%; HT1080 IDH1KD tx: inconclusive

Results for CN(Cc1ccccc1)S(=O)(=O)c1ccc(NC(=S)NC(=O)C2CCCC2)cc1 ?
TDP1 cell CPT: 5.2µM*; DT40 TDP1 no CPT: 4.6µM*; IL1B secr inh: 8; HT1080-NT tox: 7.1µM*; HT1080 IDH1KD tx: 8.9µM*

Results for Cc1ccc(-c2noc(CSc3nnc(Cc4cccs4)n3-c3ccccc3)n2)cc1 ?
TDP1 cell CPT: 21µM*; DT40 TDP1 no CPT: 21µM*; IL1B secr inh: -3; HT1080-NT tox: 0%; HT1080 IDH1KD tx: -8%

Results for COc1cccc(NC(=O)CN2C(=O)NC(Cc3c[nH]c4ccccc34)C2=O)c1 (stereo unspecified) ?
TDP1 cell CPT: inconclusive; DT40 TDP1 no CPT: -25%; IL1B secr inh: -9; HT1080-NT tox: 12%; HT1080 IDH1KD tx: 1%

What do the screens show for `CCCOc1ccc(C(=O)CCNC(Cc2c[nH]c3ccccc23)C(=O)O)cc1` (stereo unspecified)?
TDP1 cell CPT: 4.6µM*; DT40 TDP1 no CPT: 7.3µM*; IL1B secr inh: -9; HT1080-NT tox: -6%; HT1080 IDH1KD tx: 0%

What do the screens show for `CC1(C(=O)NCCc2ccccc2)Cc2c(-c3ccc4c(c3)OCO4)ccnc2O1` (stereo unspecified)?
TDP1 cell CPT: inconclusive; DT40 TDP1 no CPT: 2.9µM*; IL1B secr inh: -7; HT1080-NT tox: inconclusive; HT1080 IDH1KD tx: inconclusive

How did COC(=O)[C@]12CCCCC=C1N(Cc1ccco1)C(=O)[C@H](CC(=O)NCc1cccc3ccccc13)C2 do in these assays?
TDP1 cell CPT: inconclusive; DT40 TDP1 no CPT: inconclusive; IL1B secr inh: -8; HT1080-NT tox: -6%; HT1080 IDH1KD tx: -13%

How did COc1ccc(/C=N/NC(=O)C(=O)/C=C2\NC3(CCCC3)Cc3ccccc32)cc1 do in these assays?
TDP1 cell CPT: inconclusive; DT40 TDP1 no CPT: inconclusive; IL1B secr inh: -20; HT1080-NT tox: -7%; HT1080 IDH1KD tx: -4%

What do the screens show for `COc1cc(OC)nc(Nc2nc(C(N)Cc3ccc(F)cc3)cs2)n1` (stereo unspecified)?
TDP1 cell CPT: 21µM*; DT40 TDP1 no CPT: 23µM*; HT1080-NT tox: inconclusive; HT1080 IDH1KD tx: inconclusive

What do the screens show for `NC(c1csc(Nc2nncc3ccccc23)n1)C1CCCCC1` (stereo unspecified)?
TDP1 cell CPT: 5.8µM*; DT40 TDP1 no CPT: 5.8µM*; IL1B secr inh: -78*; HT1080-NT tox: 21µM*; HT1080 IDH1KD tx: 23µM*

What do the screens show for `CC(=O)Nc1ccc(NC(=S)NC(=O)c2ccc(-c3ccccc3)cc2)cc1`?
TDP1 cell CPT: -3%; DT40 TDP1 no CPT: -6%; IL1B secr inh: 6; HT1080-NT tox: inconclusive; HT1080 IDH1KD tx: -4%

Screening results as filed in PubChem.
